system: MILI (PIWIL2) piRISC loaded with L1MC piRNA (26 nt); test: pre-steady-state target cleavage rate (min^-1); guide: L1MC piRNA 5'p-UAACUAAAUACUAUGCAAGCUGUAGG; MIWI and MILI are mouse PIWI proteins and EfPiwi is from a freshwater sponge; tags in brackets are library labels; higher = faster piRNA-guided slicing of the target; conditions: auxiliary factor: none (no GTSF1)
Method in brief: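 Active affinity-purified piRISC carrying one synthetic guide (1 nM) was mixed with a transcribed, DNA-blocked target RNA library […] in HEPES–potassium acetate buffer at 33 °C for 0–8 or 0–960 min, with or without 500 nM GTSF1 partner protein. Uncleaved targets were then sequenced and normalised to depth and to weakly complementary targets. Three trials were pooled, and k3 was capped at 0.0001 min^-1. A burst-and-steady-state fit was applied to obtain the pre-steady-state cleavage rate.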
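Further: 1 nM active piRISC with 0.1 nM target library at 33 °C single turnover.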

pre-steady-state target cleavage rate, < 0.0001:
UCCUGGAUGUCGAACGUAUUUAUUUAGUUA
UCCUGGAUGUCGAACGUUAGUAUUAACUUA
UCCUGGAUGUCGAACGUAUCUAUUUAGUCUA

— the supplement of paper PMC10338343
